An excerpt weighted towards active compounds, which were near 3.2% of everything screened.
AMA1 RON2 block: AMA1-RON2 (P. falciparum) interaction inhibition; 360,000 tested, 0.2% active; AID 720542; Potency, µM (top dose mostly 58.2 µM), actives largely listed as inhibitors; AlphaScreen AMA1-biotinylated RON2 peptide binding; also: nearly all actives have a fitted effect of over 45% in size
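AMA1 (3D7) with his tag at 25 nM final met compounds first, then biotinylated RON2 peptide at 25 nM; detection used donor plus acceptor beads, 10 µg/mL apiece, read by AlphaScreen after 30 min at room temperature.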
LmPK inh: inhibitors of Leishmania mexicana pyruvate kinase; Q27686; Potency, µM (titrated, usually from 57.5 µM), actives largely listed as inhibitors; purified LmPK, Kinase-Glo ATP luminescence, 1 h; AID 1721; 290,000 tested, 0.37% active
Target sequence (Q27686 whole entry, looked up): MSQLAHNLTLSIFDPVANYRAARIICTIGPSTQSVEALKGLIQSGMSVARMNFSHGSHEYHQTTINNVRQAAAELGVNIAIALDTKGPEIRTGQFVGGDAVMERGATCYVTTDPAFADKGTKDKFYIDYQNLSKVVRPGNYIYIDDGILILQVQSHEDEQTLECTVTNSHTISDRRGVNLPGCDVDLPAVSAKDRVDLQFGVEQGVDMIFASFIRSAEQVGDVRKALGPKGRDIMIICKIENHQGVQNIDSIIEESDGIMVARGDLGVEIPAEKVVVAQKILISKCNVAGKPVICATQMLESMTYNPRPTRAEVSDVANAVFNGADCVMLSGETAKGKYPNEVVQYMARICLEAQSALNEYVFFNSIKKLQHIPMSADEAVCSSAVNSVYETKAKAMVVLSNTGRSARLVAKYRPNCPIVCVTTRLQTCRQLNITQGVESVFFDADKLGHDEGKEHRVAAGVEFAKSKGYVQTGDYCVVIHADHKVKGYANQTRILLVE
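Purified LmPK (0.1 nM) with 0.5 mM PEP and 0.1 mM ADP in imidazole buffer pH 7.2 with MgCl2/KCl, 1 h at room temperature. ATP formed was read by luciferase luminescence and normalized to no-enzyme and uninhibited controls.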
Sm TGR inh: blocks Schistosoma mansoni thioredoxin glutathione reductase; Q962Y6; purified TGR, DTNB reduction, TNB absorbance 405 nm; Potency, µM (top dose mostly 114 µM), usual class: inhibitors; 360,000 tested, 3% active; also: nearly all actives have a fitted effect of over 60% in size
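First, TGR (20 nM dispensed) and NADPH were mixed with compound. Second, a 15 min room-temperature incubation followed. Third, further NADPH and then DTNB were added to start the reaction. Finally, TNB absorbance was monitored kinetically.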
RE007 growth inh: less growth of the S. pombe RE007 Vpr strain | S. pombe RE007 Vpr strain, BacTiter-Glo ATP luminescence, 24 h | Potency, µM (series often up to 92.2 µM), actives largely listed as inhibitors | 360,000 tested, 0.21% active; active = well fitted falling curve with a large enough effect; inconclusive = small, poorly fitted or top-dose-only effect; inactive = no such curve, though single readings can be large or run the other way; also: nearly all actives have a fitted effect of over 50% in size
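Fission yeast strain RE007, carrying one chromosomally integrated HIV-1 vpr copy, was seeded at OD 0.01 in PMG+AL medium with 23 nL pinned compound. After 24 h at 30 °C and 99% humidity, viability was read by BacTiter-Glo luminescence.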
Tb PYK inh: T. brucei pyruvate kinase inhibition; Q57TT1; TbPYK enzyme, Kinase-Glo Plus ATP luminescence, 45 min; Potency, µM (series often up to 76.8 µM), hits mostly inhibitors; 410,000 tested, 0.12% active; also: nearly all actives have a fitted effect of over 50% in size
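Glycolytic pyruvate kinase of T. brucei was incubated with substrate, test compound and 130 uM ADP for 45 minutes at room temperature. Luminescent Kinase-Glo Plus signal was measured after 10 minutes.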
Numbers stand for hits; ! = not confirmed by another sample; [ ] = dose if it differs, or a comment. Unless noted, calls follow the shape of the dose curve; as a rule, active = well fitted curve in the direction sought with a large enough effect; inconclusive = small, poorly fitted or top-dose-only effect, or another doubt; inactive = no such curve, though single readings can be large; an effect the other way counts as inactive or inconclusive.

Screening Cc1[nH]c2ccccc2c1C(=O)CCl returned AMA1 RON2 block inactive, LmPK inh inactive, Sm TGR inh 2µM, RE007 growth inh inactive and Tb PYK inh inactive.
CC(=O)Nc1ccc2c(c1)C(=O)c1ccccc1C2=O was read as AMA1 RON2 block inactive, LmPK inh inactive, Sm TGR inh inactive, RE007 growth inh inconclusive and Tb PYK inh inactive.
For CS(=O)(=O)c1ccc(C(=O)Nc2nc(-c3ccco3)c(-c3ccco3)s2)cc1 the results were AMA1 RON2 block inconclusive, Sm TGR inh 3.5µM, RE007 growth inh inactive and Tb PYK inh inconclusive.
COc1ccc(C(=O)Nc2cccc(C)c2)cc1 was read as AMA1 RON2 block inactive, LmPK inh 14µM, Sm TGR inh inactive and RE007 growth inh inactive[3.69 µM].
`Cc1ccc(C(=O)c2no[n+]([O-])c2C(=O)c2ccc(C)cc2)cc1` gave AMA1 RON2 block inactive, LmPK inh inactive, Sm TGR inh inactive, RE007 growth inh 32µM and Tb PYK inh inactive.
`Cc1ccc(CNC(=O)c2ccc3c(c2)c(C)c(C)n3Cc2ccc(Cl)cc2)o1` gave Sm TGR inh inactive and Tb PYK inh inactive[15.4 µM].
CCCOc1c(Cl)cc(C(=O)N(Cc2cccc(OC)c2)C2CCS(=O)(=O)C2)cc1Cl (stereo not drawn) was read as Sm TGR inh inactive and Tb PYK inh inactive.
For Cc1cc(C)n(-c2nc3cc(Cl)ccc3nc2N2CCN(c3cccc(C)c3C)CC2)n1 the results were Sm TGR inh inactive and Tb PYK inh inactive.
For O=C1CN(c2nc3ccccc3n3cnnc23)CC(=O)N1CCc1ccccc1 the results were AMA1 RON2 block inactive, LmPK inh inactive, Sm TGR inh 32µM, RE007 growth inh inactive and Tb PYK inh inactive.
For C=CCN1C(=O)NC(=O)/C(=C/c2cc3c4c(c2)CCCN4CCC3)C1=O the results were AMA1 RON2 block inactive, LmPK inh inactive, Sm TGR inh 8.9µM, RE007 growth inh inactive and Tb PYK inh inactive.
`Cc1ccc(S(=O)(=O)N2CCN(Cc3noc(CCC(=O)N4CCCCC4)n3)CC2)c(C)c1` gave Sm TGR inh inactive and Tb PYK inh inactive.
`CCOC(=O)C1CCN(C(=O)CN(Cc2ccccc2)S(C)(=O)=O)CC1` gave AMA1 RON2 block inactive, LmPK inh inactive, Sm TGR inh inactive, RE007 growth inh inactive and Tb PYK inh inactive.
O=C1C2C3C=CC(CNS(=O)(=O)c4ccccc4[N+](=O)[O-])(O3)C2C(=O)N1c1ccccc1 (stereo not drawn) was read as AMA1 RON2 block inactive, LmPK inh inactive, Sm TGR inh 3.2µM, RE007 growth inh 5µM and Tb PYK inh inactive.
`Cc1ccc(NCc2cc3cc4c(cc3n(CC(=O)Nc3ccc(C)cc3)c2=O)OCCO4)cc1` gave Sm TGR inh 44.7µM and Tb PYK inh inactive.
Cc1noc(C)c1S(=O)(=O)N1CCC(C(=O)N2CCN(C3CCCC3)CC2)CC1 was read as LmPK inh inactive and Sm TGR inh 32µM.
Screening COc1ccc2c(c1)c(C(O)CN1CCC3(CC1)OCCO3)c(C)n2C (stereo not drawn) returned LmPK inh inactive and Sm TGR inh 25µM.
`Cc1ccc(NC(=O)CN2C=NS(=O)(=O)c3ccccc32)cc1` gave Sm TGR inh inactive and Tb PYK inh inactive.
`O=C(NCc1ccccc1)C1CCN(S(=O)(=O)c2ccc3c(c2)CCCN3C(=O)C2CCC2)CC1` gave Sm TGR inh inactive and Tb PYK inh inactive.
Screening COC(=O)c1cccc(Nc2c(-c3ccc(O)cc3)nc3nc[nH]n23)c1 returned Sm TGR inh inconclusive and Tb PYK inh inactive.
`O=C(NC1CCSc2ccccc21)c1cccc(Cl)c1` (stereo not drawn) gave AMA1 RON2 block inactive, LmPK inh inactive, Sm TGR inh 7.9µM, RE007 growth inh inactive and Tb PYK inh inactive.
`Cc1cccc(Oc2ccc(N)cc2)c1` gave AMA1 RON2 block inactive, LmPK inh inactive, Sm TGR inh inactive, RE007 growth inh inactive and Tb PYK inh inactive.
For O=C(O)CCn1cc(C=C2C(=O)NC(=S)NC2=O)c(-c2cc3ccccc3oc2=O)n1 the results were AMA1 RON2 block inactive, LmPK inh inactive, Sm TGR inh 10µM, RE007 growth inh inactive and Tb PYK inh 14µM.
`O=C(CC1C(=O)NCCN1Cc1ccc(F)cc1Cl)NCc1ccon1` (stereo not drawn) gave AMA1 RON2 block inactive, LmPK inh inactive, Sm TGR inh 13µM, RE007 growth inh inactive and Tb PYK inh inactive.
Screening O=c1c2ccccc2sn1-c1ccc(Cl)cc1Cl returned AMA1 RON2 block inactive, RE007 growth inh 45µM and Tb PYK inh 18µM.
For CCC(Oc1ccccc1)C(=O)Nc1cc(-c2ccccc2OC)nn1-c1ccccc1 (stereo not drawn) the results were Sm TGR inh inactive and Tb PYK inh inactive.
Cc1cccc(N2CCN(C(=O)c3c4c(nc5ccccc35)C(=O)N(C3CCCCC3)C4)CC2)c1C was read as Sm TGR inh inactive and Tb PYK inh inactive.
For Nc1ccc(C(=O)O)c(O)c1 the results were AMA1 RON2 block inactive, LmPK inh inactive, Sm TGR inh 3.5µM!, RE007 growth inh inactive[18.4 µM] and Tb PYK inh inactive.
`COc1ccc(Nc2cc(O)c3ncccc3c2)cc1` gave Sm TGR inh inactive.
COc1ccc(OC)c(CN2CCN(C(=O)c3cccc4ccccc34)CC2)c1 was read as AMA1 RON2 block inconclusive, LmPK inh inactive, Sm TGR inh inactive, RE007 growth inh inactive and Tb PYK inh inactive.
For CCn1c(-c2csc(C(C)C)c2)n[nH]c1=S the results were AMA1 RON2 block inactive, LmPK inh inactive, Sm TGR inh inactive, RE007 growth inh inactive and Tb PYK inh inactive.
For COCCNC(=O)C1CCN(S(=O)(=O)c2ccc3c(c2)CCCN3C(C)=O)CC1 the results were Sm TGR inh inconclusive and Tb PYK inh inactive.
CCOc1ccc(S(=O)(=O)NCC(c2cccs2)S(=O)(=O)c2ccc(C)cc2)cc1 (stereo not drawn) was read as Sm TGR inh 0.32µM and Tb PYK inh inactive.
CN(Cc1ccccn1)C(=O)CC1C(=O)NCCN1Cc1ccc(F)cc1Cl (stereo not drawn) was read as AMA1 RON2 block inactive, LmPK inh inactive, Sm TGR inh 45µM, RE007 growth inh inactive and Tb PYK inh inactive.
For O=C1C=CC(=Nc2ccc3c(c2)Cc2ccccc2-3)O1 the results were AMA1 RON2 block inactive, RE007 growth inh 28µM and Tb PYK inh inactive.
CC(C)CC(NC(=O)CCl)c1ccccc1 (stereo not drawn) was read as AMA1 RON2 block inactive, LmPK inh inactive, Sm TGR inh 40µM and Tb PYK inh inactive.
`C=CCc1ccc(OC)cc1` gave AMA1 RON2 block inactive, Sm TGR inh inactive, RE007 growth inh inactive and Tb PYK inh inactive.
